IL-1B inflam inh: qHTS for Inhibitors of Inflammasome Signaling: IL-1-beta AlphaLISA Primary Screen. THP-1 LPS/ATP IL-1B secretion, AlphaLISA, 16 h; hits give low values. activity change, % at 57.5 µM. 360,000 compounds, 4.7% hits. AID 743279, 2014; in the data active = activity change below about -50%; inconclusive = mostly about -30% to -49%
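Secreted IL-1B measured by AlphaLISA bead assay after 16 h compound exposure of THP-1 cells; compounds (final up to 57.5 uM) added 1 h before LPS (250 ng/mL) and ATP (1.25 mM) stimulation; lower signal means less secretion.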
DT40 TDP1 no CPT: qHTS for Inhibitors of human tyrosyl-DNA phosphodiesterase 1 (TDP1): qHTS in cells in absence of CPT | DT40 Tdp1-/- hTDP1 cells, no CPT, ATP luminescence, 48 h | AID 686978, 2013 | 420,000 compounds, 15% hits | Potency, µM (doses to about 46.2 µM), for the others: top-dose activity change, negative = growth inhibition, usual class: inhibitors; note: potency is the fitted concentration of half-maximal effect; nearly all actives have a fitted effect of over 55% in size
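Chicken DT40 Tdp1-/- cells complemented with human TDP1, screened without camptothecin (DMSO vehicle only), 400 cells/well. Compounds pin-transferred, cells incubated at 37 °C for at least 48 hr. Growth read as ATP-dependent luminescence (CellTiter-Glo, 30 min at RT).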
HT1080 IDH1KD tx: qHTS for induction of synthetic lethality in tumor cells producing 2HG: qHTS for the HT-1080-IDH1KD cell line; HT-1080 IDH1 knockdown viability, ATP luminescence, 48 h; Potency, µM (titrated, usually from 46.1 µM), for inactives: top-dose activity, negative = toxicity, most hits filed as cytotoxic; 360,000 compounds, 2% hits; AID 686971, 2013;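 note: potency is the fitted concentration of half-maximal effect; 0% = DMSO wells and -100% = cell-free medium wells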
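Assay cells: HT-1080 with IDH1 knockdown, 750 per well, RPMI/5% FBS. Exposure: 48 h at 37 °C following 2 h pre-incubation. Read: CellTiter-Glo luminescence; fitted concentration-response, curve class assigned.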
TDP1 cell CPT: qHTS for Inhibitors of human tyrosyl-DNA phosphodiesterase 1 (TDP1): qHTS in cells in presence of CPT. chicken DT40 Tdp1-/-;hTDP1 cells + 20 nM CPT, ATP luminescence, 48 h. Potency, µM (series often up to 46.2 µM), inactives show top-dose activity change, negative = growth inhibition, actives largely listed as inhibitors. 420,000 compounds, 12% hits; note: potency is the fitted concentration of half-maximal effect; nearly all actives have a fitted effect of over 55% in size
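Chicken DT40 Tdp1-/- cells stably complemented with human TDP1 were seeded at 400 cells/well in medium containing 20 nM camptothecin, exposed to pin-transferred compounds, and grown at 37 °C for at least 48 hr. Viability was read as ATP luminescence.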
HT1080NT lethal: qHTS for induction of synthetic lethality in tumor cells producing 2HG: qHTS for the HT-1080-NT fibrosarcoma cell line. AID 686970, 2013. 360,000 compounds, 1.6% hits. Potency, µM (titrated, usually from 46.1 µM), without a hit: at the top dose activity, negative = less viability, hits mostly cytotoxic. HT-1080-NT fibrosarcoma viability, CellTiter-Glo ATP luminescence, 48 h;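 note: NT is the 2HG producing partner of a matched IDH1 knockdown line; potency is the fitted concentration of half-maximal effect; 0% = DMSO-treated cells and -100% = media-only wells without cells; nearly all actives have a fitted effect of over 55% in size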
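Toxicity toward the 2HG-producing NT line was scored as %Activity, normalised to DMSO and no-cell wells, from CellTiter-Glo luminescence after 48 hours' treatment.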
* = called active by the depositor; i = inactive; ? = inconclusive; / = no result shown; ! = not active in a repeat; [ ] = another dose, or the depositor's remark. Most compounds without a hit are left out; they make up all but 19% or so of the library. Unless noted, calls come from the whole dose curve; as a rule, active = well fitted curve in the direction sought with a large enough effect; inconclusive = small, poorly fitted or top-dose-only effect, or another doubt; inactive = no such curve, though single readings can be large; an effect the other way counts as inactive or inconclusive. Unless noted, % is set by controls: 0 for no effect and ±100 for the full control effect.

SMILES | IL-1B inflam inh | DT40 TDP1 no CPT | HT1080 IDH1KD tx | TDP1 cell CPT | HT1080NT lethal
Cc1ccc(SC[C@H](c2ccccc2)N2CCN(C)CCC2=O)cc1 | -3 | ? | 6% | -16% | 0%
CC(=O)C1=CCC(c2ccc(Cl)cc2)N(S(=O)(=O)c2ccc(C)cc2)C1 (configuration not stated) | -57*! | 16µM* | -26% | ? | -29%
Cc1cc2c(c(-c3ccc(Cl)cc3)c1)OC(CNC(=O)Cc1c(C)noc1C)C2 (configuration not stated) | / | -18% | / | 0%[9.04 µM] | /
O=[N+]([O-])c1ccc2nc(NCCCO)nc(-c3ccccc3)c2c1 | -21 | 23µM* | -17% | 9.2µM* | -21%
CCn1c(N)c(C(=O)Nc2ccccc2C(=O)OC)sc1=S | 34 | 16µM* | 1% | ? | -5%
CCN(CC)CCCC(C)NC(=O)c1cccc(S(=O)(=O)N2CCc3ccccc32)c1 (configuration not stated) | ? | -2% | -10% | 6% | -16%
Cc1ccc(CNC(=O)c2ccc(CNS(=O)(=O)c3ccc4c(c3)C(C)(C)C(=O)N4C)cc2)o1 | -5 | -4% | 3% | 7% | -9%
COc1ccc(C)cc1N=Nc1ccc(O)c2ncccc12 | -10 | 2.6µM* | ? | 3.3µM* | ?
COc1cc(OC)c(NC(=O)N2CCc3cc(OC)c(OC)cc3C2CC(=O)O)cc1Cl (configuration not stated) | / | 8.2µM* | / | 15µM* | /
CCCCCCCC/C=C\C/C=C\C/C=C\CCCC(=O)NCCO | / | -13%[4.12 µM] | / | -8%[4.12 µM] | /
COc1cccc(C(=O)CC(=O)C(=O)Nc2cc(OC)ccc2OC)c1 | 22 | 23µM* | 9% | 18µM* | 4%
Cc1cccc(N2CCN(C(=O)c3cc4ccccc4oc3=O)CC2)c1C | -18 | -16% | 2% | -5% | -2%
CC(=O)c1ccc(NS(=O)(=O)c2cccc(C)c2)cc1 | 33 | -26% | -27% | -27% | -5%
COC(=O)c1ccc(Cl)cc1NC(=O)N(Cc1ccc(C)o1)C1CCN(C(C)=O)CC1 | / | 15µM* | / | ? | /
COC(=O)c1cc(Cl)c(NC(=O)/C=C/c2ccc(OC)c(OC)c2)cc1OC | -3 | 23µM* | -6% | ? | -7%
O=C(Nc1ccc(OC(F)(F)F)cc1)C1CCCCN1S(=O)(=O)c1ccccc1 (configuration not stated) | ? | 15µM* | -1% | ? | -20%
CCCCC(CC(O)COCCC)C(=O)NN (configuration not stated) | 0 | -4% | 22% | 24% | 26%
COc1ccccc1N(CC1CO1)S(=O)(=O)c1ccc(C)cc1 (configuration not stated) | -16 | 21µM* | -2% | ? | -10%
COc1ccc(C2=NOC(Cn3nc(C(=O)NCc4ccccc4OC)cc3-c3ccccc3)C2)cc1 (configuration not stated) | 3 | 21µM* | -1% | 23µM* | 1%
CCN(Cc1ccccc1)C(=O)c1cc(COc2c(F)cccc2F)on1 | ? | ? | 7% | ? | 21%
Cc1ccc(C(=O)Nc2nc(C(N)C(C)C)cs2)cc1 (configuration not stated) | ? | 16µM* | 3% | ? | -22%
Cc1ccc(-c2cc(C(=O)N3CCN(c4ccc(O)cc4)CC3)c3ccccc3n2)cc1 | -24 | ? | ? | ? | ?
O=C(Nc1nnc(-c2ccco2)o1)c1ccc(S(=O)(=O)N2CCCC2)cc1 | 50 | ? | ? | ? | ?
COc1ccc(Nc2nc(-c3cccc([N+](=O)[O-])c3)nc3ccccc23)c(OC)c1 | 15 | 18µM* | 3% | ? | -3%
COCCCNC(=S)NNC(=O)c1cc(C2CC2)nc2ccccc12 | i | 0% | 11% | 8% | 4%
SMILES | IL-1B inflam inh | DT40 TDP1 no CPT | HT1080 IDH1KD tx | TDP1 cell CPT | HT1080NT lethal
CC(=O)C1=C(C)NC(SCC(N)=O)=C(C#N)C1c1ccco1 (configuration not stated) | -12 | 20% | 2% | 26% | 7%
CC1Cc2ccccc2N1S(=O)(=O)c1cnc(Cl)c(Cl)c1 (configuration not stated) | ? | 10µM* | 2% | 16µM* | -3%
Cc1ccc(C)c(N2CCN(C(=O)c3ccc(Cn4c(=S)[nH]c5ccc(N6CCOCC6)cc5c4=O)cc3)CC2)c1 | 7 | 15µM* | 7% | ? | -1%
CCN(CC)CCN(C(=O)CCOc1ccccc1)c1nc2ccc(F)cc2s1 | -10 | ? | -2% | ? | -3%
CCCCCCN1CCN(C2CN(Cc3cn(Cc4ccc(C)cc4)nn3)S(=O)(=O)C2)CC1 (configuration not stated) | -14 | 26µM* | 23µM* | ? | -21%
Cc1c(C(=O)NCc2ccc(Cl)cc2)sc2nc3n(c(=O)c12)CCCC3 | / | 16µM* | / | ? | /
CS(=O)(=O)Nc1ccc(C(=O)Nc2ccccc2-c2ccccc2)cc1 | ? | -6% | -1% | -20% | -13%
CC(=O)c1ccc(Nc2cc(C)nc3ccccc23)cc1 | 7 | 13µM* | 12µM* | 12µM* | ?
Cc1c(NC(=O)/C(C#N)=C\c2cccs2)c(=O)n(-c2ccccc2)n1C | 7 | -20% | 0% | -16% | 5%
COc1ccc(C(C)(NC(C)=O)c2nc(-c3cnc4ccccc4c3)cs2)cc1 (configuration not stated) | -12 | ? | -2% | ? | 3%
O=C(Cn1ncc(Cl)c(Cl)c1=O)NCC1CCCCC1 | -103* | 1.8µM* | ? | 2.6µM* | ?
COc1cc2c(cc1NC(=O)C(C)N1CCN(S(=O)(=O)c3ccc(C)c(C)c3)CC1)oc1ccccc12 (configuration not stated) | 1 | -25% | -1% | -7% | -3%
COc1ccc(CNC(=O)CCSc2nc(-c3ccc4c(c3)OCO4)cc(C(F)(F)F)n2)cc1 | -12 | ? | -5% | -20% | 5%
O=C(c1ccncc1)N1CCC2(CCN(Cc3ccccc3)CC2)CC1 | / | -1% | / | 4% | /
Cc1ccc(/C=N/NC(=O)c2cc(-c3ccc(C)o3)[nH]n2)cc1 | 6 | 15µM* | 21µM* | 13µM* | ?
O=C(COc1cccc2ccccc12)N/N=C/c1ccc(Sc2nc3ccccc3s2)o1 | -5 | 21µM* | -13% | ? | -11%
C=CCn1c(SCc2ccc(C#N)cc2)nnc1-c1cccc(OC)c1 | -10 | ? | -6% | ? | -8%
COc1ccc(CN2CC(C(=O)NCCCN3CCCCC3)CC2=O)cc1 (configuration not stated) | 29 | 21% | 16% | -1% | 12%
Cc1ccc(S(=O)(=O)NC(=O)NC(C)Cc2ccccc2)cc1 (configuration not stated) | -5 | 10% | 18% | 19% | 1%
O=C(Nc1ccc(F)cc1)c1ccc(S(=O)(=O)NCC2CCCO2)cc1 (configuration not stated) | ? | 13µM* | 3%[9.24 µM] | 18µM* | ?
CC(C)C[C@H](NC(=O)N1CCn2c1nc1ccccc12)C(=O)N1CCCCC1 | -5 | 21µM* | 6% | ? | 13%
Cc1sc2ncn(CC(=O)NCC(=O)N3CCN(c4ccccc4F)CC3)c(=O)c2c1C | 6 | 8% | 9% | -2% | 16%

Source: PubChem BioAssay (National Center for Advancing Translational Sciences (NCATS))
